# Measurements reported in PubChem BioAssay (NCI).
# Compounds without any hit were thinned out: in the full panel of roughly 83,000, 20% have a hit.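 Negative percent growth values reflect cell death: -40 means 40% of the cells present at the start died, and -100 means all died.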 Values without a mark were called inactive. Active and inactive are the calls of the source. How the source made its calls: active means growth percent below 10; inactive means the rest.
# Assays:
# Assay in all cases: NCI-60 one-dose screen, 48 h (100 = growth as untreated, 0 = no growth, -100 = all killed)
# Conditions in all cases: 10 µM unless noted
# SR leukemia = tested on: SR leukemia
# OVCAR-8 ovarian = tested on: OVCAR-8 ovarian
# OVCAR-5 ovarian = tested on: OVCAR-5 ovarian
# OVCAR-4 ovarian = tested on: OVCAR-4 ovarian
# SK-OV-3 ovarian = tested on: SK-OV-3 ovarian
# IGROV1 ovarian = tested on: IGROV1 ovarian
# OVCAR-3 ovarian = tested on: OVCAR-3 ovarian
# HS 578T breast = tested on: HS 578T breast
# NCI/ADR-RES ovarian = tested on: NCI/ADR-RES ovarian
SMILES,growth (SR leukemia),growth (OVCAR-8 ovarian),growth (OVCAR-5 ovarian),growth (OVCAR-4 ovarian),growth (SK-OV-3 ovarian),growth (IGROV1 ovarian),growth (OVCAR-3 ovarian),growth (HS 578T breast),growth (NCI/ADR-RES ovarian)
Cc1ccc(S(=O)(=O)OCC#CCOS(=O)(=O)c2ccc(C)cc2)cc1,10.8%,34.6%,112%,73.4%,98.3%,-40.2% (active),12.4%,62.4%,31%
COC(=O)c1ccc2c(c1)c1c(C)c3cnccc3c(C)c1n2C,18.2%,0.0639% (active),-33.3% (active),-14.8% (active),-15.3% (active),-33.1% (active),-26% (active),-15% (active),-25% (active)
Oc1nc(NCc2ccccc2)sc1/C=C1\C=Nc2ncccc21,2.17% (active),47.9%,82.2%,96.4%,53.9%,67.2%,53.5%,53.2%,73.7%
CC1(C)N=C(N)N=C(N)N1c1cc(Cl)ccc1Cl,67%,85.5%,59.2%,96.4%,97.2%,68.4%,115%,101%,67.8%
COC(=O)Cn1c2c(c3c(OC)cccc31)C(=O)c1ccccc1-2,84.8%,107%,81.1%,101%,96.9%,110%,116%,97.2%,95.5%
CCN1CCN(CCNc2nccc(-c3c(-c4ccc(F)c(O)c4)nc4occn34)n2)S1(=O)=O,29.5%,11.7%,102%,19.8%,54%,44.2%,39.4%,42.6%,12.3%
N#CC1=C(N)Oc2c(sc3c(F)cccc23)C1c1ccc([N+](=O)[O-])cc1 (stereo not drawn),5.1% (active),-21.6% (active),-14.6% (active),15.1%,-7.03% (active),-26% (active),-55.1% (active),-26.1% (active),
CC(=O)c1sc(-c2ccc(F)cc2)cc1O,82.6%,104%,111%,79.5%,,115%,109%,117%,106%
C=C(C)[C@@H]1CC[C@]2(C(=O)N3CCNCC3)CC[C@]3(C)[C@H](CC[C@@H]4[C@@](C)(CCC(=O)N5CCNCC5)[C@H](C(=C)C)CC[C@]43C)[C@@H]12,-15.2% (active),47.8%,104%,81.9%,101%,101%,70.7%,92.4%,95.6%
COc1cc(/C=C/c2cc(/C=C/c3ccc(O)c(OC)c3)n(C(=O)Nc3ccc(Cl)cc3)n2)ccc1O,1.52% (active),-19.8% (active),10.9%,13.3%,-0.374% (active),9.93% (active),-11% (active),8.23% (active),17.5%
ClC(Cl)c1nc(-c2ccccc2)n2nc(-c3ccccc3)cc2n1,7.56% (active),16.5%,0.621% (active),-10.8% (active),9.58% (active),52.7%,-28.3% (active),-27.3% (active),6.09% (active)
CSc1ccc2c3c(n(C[C@H](O)CO)c(=O)c2c1)-c1ccccc1C3=O,1.4% (active),33.3%,62.2%,85%,81.6%,52.5%,76.5%,83.3%,56%
O=C(Nc1cccnc1Nc1ccc(Cl)cc1)c1cn(Cc2cccc(Oc3ccccc3)c2)nn1,21.5%,53.8%,101%,83.9%,53%,77.6%,30.7%,39.9%,14.4%
C=CC(CC(c1ccccc1)(c1ccccc1)c1ccccc1)N(CC)CC (stereo not drawn),-6.97% (active),94%,72.5%,67.5%,72.5%,77%,70.1%,82.1%,66.1%
CCCC(=O)NC(c1ccc2c(c1)OCO2)c1cc(Cl)c2cccnc2c1O (stereo not drawn),10.9%,10.6%,54%,19.3%,29.8%,16.2%,17.6%,44.4%,1.56% (active)
